PubChem BioAssay (EPA / NIEHS)
Several values for one entry are separate records, joined by “and”; a condition that tells them apart may be missing. Identical values can stand only once. Some compounds were tested as several samples or in several runs, with calls that do not always agree. Activity calls are given as the source filed them. How the source made its calls: active means hit-call score of the fitted dose curve at least 0.9, where 1 is the maximum; inactive means score below 0.9.

Experiment: BSK_BT_PBMCCytotoxicity: PBMC Cytotoxicity Assessment in the BioMAP Diversity Plus: BT Assay (AID 2284225);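 further: PBMC viability measured by Alamar Blue dye reduction fluorescence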
Settings: primary human B cells with PBMC
Outline: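 Viability by Alamar Blue reduction (6 h, ex/em 546/580 nm) after 90 h culture of SEB/TSST-1-activated PBMC (20 ng/mL each) given compound 1 h before activation. DMSO served as baseline for curve fitting.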

Row | Compound | outcome | AC50
1 | O=S(=O)(O)CCC(F)(F)C(F)(F)C(F)(F)C(F)(F)C(F)(F)C(F)(F)C(F)(F)C(F)(F)F | inactive | 
2 | OCC(F)(F)C(F)(F)C(F)(F)C(F)(F)C(F)(F)C(F)(F)CO | inactive | 
3 | OCCCCC(F)(F)C(F)(F)C(F)(F)C(F)(F)F | inactive | 
4 | OC(O)C(F)(F)C(F)(F)F | inactive | 
5 | O=C(O)C(F)(F)C(F)(F)C(F)(F)OC(F)(F)F | inactive | 
6 | C=CC(=O)OCC(F)(F)C(F)(F)C(F)(F)COC(=O)C=C |  | 9.5 µM (active) and 8.85 µM (active)
7 | O=C(O)C(F)(F)C(F)(F)C(F)(F)C(F)(F)C(F)(F)C(F)(F)C(F)F | inactive | 
8 | FC(F)(F)C(F)(F)C(F)(F)C(F)(F)C(F)(F)C(F)(F)C(F)(F)CCI | inactive | 
9 | OCC(O)CC(F)(F)C(F)(F)C(F)(F)C(F)(F)F (configuration not stated) | inactive | 
10 | NC(=O)C(F)(F)C(F)(F)C(F)(F)F | inactive | 
11 | CNS(=O)(=O)C(F)(F)C(F)(F)C(F)(F)C(F)(F)C(F)(F)C(F)(F)C(F)(F)C(F)(F)F | inactive | 
12 | O=S(=O)(OCC(F)(F)F)C(F)(F)C(F)(F)C(F)(F)C(F)(F)F | inactive | 8.88 µM (active)
13 | O=C(O)C(F)(F)C(F)(F)C(F)(F)C(=O)O | inactive | 
14 | C=CC(=O)OCC(F)(F)C(F)(F)C(F)(F)C(F)(F)C(F)(F)C(F)(F)C(F)(F)C(F)F |  | 32.5 µM (active) and 22.7 µM (active)
15 | NC(O)(C(F)(F)F)C(F)(F)F | inactive | 
16 | NC(=O)C(F)(F)C(F)(F)C(F)(F)C(F)(F)C(N)=O | inactive | 
17 | OCCCC(F)(F)C(F)(F)C(F)(F)C(F)(F)C(F)(F)C(F)(F)C(F)(F)C(F)(F)F |  | 46.4 µM (active) and 23.2 µM (active)
18 | OCC(F)(F)C(F)(F)C(F)(F)C(F)(F)C(F)(F)C(F)(F)C(F)(F)C(F)(F)CO |  | 46.1 µM (active) and 47.5 µM (active)
19 | NC(=O)C(F)(F)C(F)(F)C(F)(F)C(F)F | inactive | 
20 | C=CC(=O)OCCC(F)(F)C(F)(F)C(F)(F)C(F)(F)F |  | 37.8 µM (active) and 25.8 µM (active)
21 | O=C(Cl)C(F)(F)C(F)(F)C(F)(F)C(F)(F)C(F)(F)C(F)(F)C(F)(F)F | inactive | 24.7 µM (active)
22 | CCN(CCO)S(=O)(=O)C(F)(F)C(F)(F)C(F)(F)C(F)(F)C(F)(F)C(F)(F)C(F)(F)C(F)(F)F | inactive | 
23 | FC(F)(F)C(F)(F)C(F)(F)C(F)(F)C(F)(F)C(F)(F)CC[Si](Cl)(Cl)Cl | inactive | 
24 | C=C(C)C(=O)OCC(F)(F)C(F)(F)C(F)(F)C(F)F | inactive | 
25 | OCC(F)(F)C(F)(F)C(F)(F)CO | inactive | 
26 | O=C(O)C(F)(F)OC(F)(F)C(F)(F)OC(F)(F)C(F)(F)OC(F)(F)F | inactive | 14.8 µM (active)
27 | NC(=O)C(F)(F)C(F)(F)C(F)(F)C(F)(F)C(F)(F)C(F)(F)C(F)(F)F | inactive | 
28 | CO[Si](C)(CCC(F)(F)C(F)(F)C(F)(F)C(F)(F)C(F)(F)C(F)(F)F)OC | inactive | 
29 | O=S(=O)(O)CCC(F)(F)C(F)(F)C(F)(F)C(F)(F)F | inactive | 
